Measured values from ChEMBL document CHEMBL3988442, “University of Dundee, Small-Polar-MMV Screening Library” (2021).
Screen size: about 48,000 compounds; about 13,000 (27%) showed an effect of 50% or more. Some of the results follow.

System: Wolbachia pipientis
Assay: Anti-Wolbachia Cell-Based Screen
Assay type: functional
Parameters: scale not given: in the data most compounds retested in dose-response had high values
Settings: 5 µM

Structure (SMILES) | Percent Effect [%]
NC(=O)CN1CC2(CCC1=O)CCN(Cc1ccc(Cl)c(F)c1)CC2 | 13.87
CCOc1cc(CNCc2cnc(C)cn2)c(Cl)cc1OC(C)C | -9.744
Cl.Nc1ncc(-c2csc(NC(=O)C[C@H]3COCCN3)n2)cn1 | 103.3
COc1cccc(CC2(C(=O)O)CCN(c3ccc(Cl)cn3)CC2)c1 | -33.64
Cc1cccc(C2(O)CCN(C(=O)c3ccccn3)CC2)c1C | 8.443
N#Cc1ccc(N2CCCN(CC(=O)N3CCC3)CC2)cc1 | 4.301
O=C(C1CCCCC1)N1CCC2(COc3ncccc3S(=O)(=O)N2)C1 (centres undefined) | 116.2
CCN(CC1CCOC1)C(=O)Nc1ccc(-n2cncn2)nc1 (centres undefined) | -5.162
CC(C)OCCS(=O)(=O)c1nccn1-c1cccc(F)c1 | -15.74
CN1CC(C(=O)N2CCN(c3cccc(Cl)c3)C(=O)C2)NC1=O (centres undefined) | 98.1
COc1ccc(Br)cc1SCCS(C)(=O)=O | 106.5
COCCN1C(=O)CO[C@H]2CN(Cc3c[nH]nc3-c3ccccc3)C[C@@H]21 | -12.21
Cc1csc2ncc(-c3ccnc(N4CCN(C)CC4)n3)c(=O)n12 | 4.781
O=C(NCC(F)(F)C(F)F)c1cccnc1 | -7.591
CCc1noc(CNc2ccc(F)cc2OCC2CC2)n1 | -5.752
CCOc1ccccc1-c1noc(CN2CCCC(O)C2)n1 (centres undefined) | -2.765
CCc1nnc2n1CCN(Cc1csc(-c3cnn(C)c3)n1)C2 | -17.9
COCCn1nc(C(=O)N2CCOCC2C)ccc1=O (centres undefined) | 3.322
Cc1cc(-c2cnc(NCc3ccccn3)nc2C(C)C)on1 | 93.57
COC(=O)[C@H]1CN(C(=O)NC(C)C)CCN1C(=O)c1cccs1 | 13.93
CC(=O)N1[C@H](CN(C)C)C[C@@H]2CN(C(=O)Cc3cccs3)CC[C@@H]21.O=C(O)C(F)(F)F | 96.5
Cc1cnn(C2CN(Cc3nc(-c4ccccc4C)no3)C2)c1 | 81.63
CCN(Cc1csc(CS(C)(=O)=O)n1)c1cccc(CO)c1 | 6.548
CCOc1cccc(CN2CCCn3nc(CNS(C)(=O)=O)cc3C2)c1 | -2.285
COCCN1CCc2cc(C(=O)O)c(-c3ccoc3)nc2CC1.O=C(O)C(F)(F)F.O=C(O)C(F)(F)F | -9.804
Cn1cc2c(n1)C(CNC(=O)Cc1ccsc1)OCC2 (centres undefined) | 6.682
COc1ccccc1N1CCC(CNCc2cccc(OC)c2OC)C1 (centres undefined) | 0.729
COc1cc(OC)c(CNC(=O)NCC(=O)N2CCCC2)c(OC)c1 | 0.1885
N#Cc1ccc(OC[C@]23COC[C@H]2CN(c2ncccn2)C3)nc1 | 98.67
